The full list was thinned out, with hits kept by preference.
KDM5B inhibitor: inhibitors of human KDM5B histone demethylase; KDM5B demethylase, FDH-coupled NADH fluorescence (FDH is formaldehyde dehydrogenase); 2.6% of 220,000 active; Potency, µM (titrated, usually from 57.7 µM), most hits filed as inhibitors; AID 1347165; active means well fitted inhibition curve with a large enough effect; further: 0% is about no effect; nearly all actives have a fitted effect of over 70% in size
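qHTS format, multiple compound concentrations. Buffer 50 mM HEPES pH 7.5/0.01% Tween-20; 200 nM KDM5BΔAP final; 10 min compound preincubation; substrate-mix levels 12.5 µM peptide, 25 µM α-KG, 0.25 mM NAD⁺; 30 min RT; ΔRFU.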
Numbers without * were called inactive; i = inactive. Potency means the concentration at half of the fitted maximal effect.

SMILES	KDM5B inhibitor
COc1cccc(-c2nnc(SCC3CCOCO3)n2-c2ccc(C)cc2)c1 (centres undefined)	i
O=C1c2cc(N3CCOCC3)nc(-c3cnc4[nH]ccc4c3)c2CN1CC(F)(F)F	32µM*
Cc1ccc(C(=O)N2CCC(CCC(=O)N3CCN(c4ccccn4)CC3)CC2)cc1	28µM*
CCc1cccc(C)c1NC(=O)CC(C)(C(=O)O)c1ccccc1 (centres undefined)	i
CC(CCc1ccccc1)NC(=O)c1ccc(Cn2ccn3nc4c(c3c2=O)CCCC4)cc1 (centres undefined)	35µM*
O=C(Nc1ccccc1C(F)(F)F)C1CC1(c1ccccc1)c1ccccc1 (centres undefined)	i
CCOCc1nnc(NC(=O)C2CC(=O)N(CCc3c[nH]c4ccc(C)cc34)C2)s1 (centres undefined)	i
CC(C)CNc1nccc(C2(c3ccccc3Cl)CCNCC2)n1	22µM*
c1ccc(-c2ccnc(NCCOc3cccc4cccnc34)n2)nc1	20µM*
O=C(c1ccncc1)N1CC2CCC(C1)N2Cc1ccc(-c2ccsc2)cc1	i
CCc1ccc2oc(C(=O)NCC(c3cccs3)N3CCCC3)cc(=O)c2c1 (centres undefined)	i
O=C(NC1CCCC1)c1cccc2ncccc12	i
CN(C)C(=O)c1nc(-c2ccc(S(C)(=O)=O)cc2)c2cnccn12	28µM*
COc1ccc(CC(=O)N[C@H]2[C@H](O)[C@H](O)C[C@@H]2c2ccc(N3CCOCC3)nc2)cc1	32µM*
Cc1ccc2cc(CN3C[C@@H](CO)[C@H](c4nc(C)no4)C3)c(=O)[nH]c2c1	28µM*
Cc1ccc(NC(=O)c2nccnc2N)cc1Cl	i
COc1cc(/C=N/OCc2ccc(Cl)c(Cl)c2)cc(Cl)c1OC	i
COc1ccccc1N1CCN(c2ncc3c(n2)CCN(Cc2ccccc2C)C3)CC1	i
COCCNC(=O)[C@H]1C[C@H](Oc2ccccc2)CN1Cc1cn(C)c2ccccc12	i
C=C(C)CNC(=S)NNC(=S)NC1CCCC(C)C1C (centres undefined)	i
CCC(C(=O)NC1CCCCC1)n1c(SCc2ccc(F)cc2)nc2ccncc21 (centres undefined)	i
N#CC(C(=O)CCc1ccccc1)C(=O)NCc1ccccc1 (centres undefined)	i
Cc1ccc(NC(=O)CCn2ccn3nc4c(c3c2=O)CCCC4)cc1C	i
COc1cccc(-c2nc(SCC(=O)NC3CCCC3)c(-c3ccc(F)cc3)[nH]2)c1	i
Cc1ccc(CN2CCc3nc(C(=O)Nc4cccnc4)oc3CC2)cc1	i
SMILES	KDM5B inhibitor
COC1CCN(c2cc(-c3ccccn3)nc3c(C)noc23)CC1	i
O=C(c1ccc(N2CC3CC(C2)[C@H]2CCCC(=O)N2C3)nc1)N1CCN(c2ccc(F)cc2)CC1 (some centres undefined)	i
S=C(NC1CCCCC1)c1ccccc1	i
CN1CCC(NC(=O)c2ccc3c(c2)n(Cc2ccc(F)cc2)c(=O)c2ccnn23)CC1	28µM*
CC(=O)Nc1ccc(CC(=O)N2CCc3c(c(-c4nncn4CC4CC4)nn3C)C2)cc1	i
COc1ccc(NC(=O)Cn2c(N3CCCCC3)nc(C)c(C)c2=O)cc1Cl	i
O=C(CSc1nc(-c2ccccc2F)nc2cc(=O)[nH]n12)N1CCCc2ccccc21	i
O=C(NCc1ccco1)[C@@H]1Cc2nc[nH]c2CN1Cc1cccs1	i
Cc1ccc(-c2nnc([C@H]3CCN(c4nccc(C(F)(F)F)n4)C3)o2)cc1	20µM*
O=C(c1cn[nH]c1-c1ccc(F)cc1)N1CCCCC1	i
CCOC(=O)c1cnc2nc(-c3ccccc3)nn2c1C	i
Cc1ccccc1NC(=O)c1cnc2c(c1)N(Cc1ccccc1)CCC2	40µM*
CCN1C(=O)C2CC3(CCN(Cc4cn(C)c5ccc(OC)cc45)CC3)CN2C1=O (centres undefined)	i
O=C(c1ccc2cc[nH]c2c1)N1CCCC(Cc2noc(-c3ccccc3)n2)C1 (centres undefined)	i
COc1cccc(N(CC(=O)Nc2ccc(C(N)=O)cc2)S(=O)(=O)c2ccccc2)c1	i
CC[C@H]1CN(C(=O)Nc2cccc(C(F)(F)F)c2)CC[C@H]1CC(=O)O	i
CCN1CCN(Cc2nc3c(c(=O)n(C)c(=O)n3C)n2Cc2c(F)cccc2Cl)CC1	i
O=C(NCc1nnc2cc(-c3nc(C4CC4)no3)ccn12)c1ccccc1F	8.9µM*
CN(CC(=O)N1CCc2ccccc2C1)S(=O)(=O)c1ccc(Cl)cc1	i
CCOc1ccc(C(=O)c2sc(Nc3c(C)cccc3C)nc2N)cc1	i
COc1ccc2c(c1)C(C[C@H]1CN(C(=O)C3CCC3)CC[C@H]1CC(=O)O)=NCC2	35µM*
Cc1oc(C(O)c2ccccc2F)nc1C(=O)Nc1ccc(C(N)=O)cc1 (centres undefined)	i
COc1ccc(CN2C[C@@H](F)[C@@H](OCc3nc4ccccc4n3C)C2)cn1	i
COc1ccc(-c2cnc3[nH]cc(CC(=O)Nc4ccc(C(F)(F)F)cc4)c3c2)cc1	i
Cc1ccccc1NS(=O)(=O)c1ccc(C(=O)NCc2cccnc2)cc1	i
COCC1CN(C(C)=O)CC12CCN(Cc1ccc3[nH]ccc3c1)CC2 (centres undefined)	i
O=C(O)c1ccc(CNCc2ccc(Br)cc2)cc1	i

Assay outcomes (PubChem BioAssay)
